Screening data from PubChem BioAssay.
Compounds with a hit are over-represented: about 1.1% of the library has one in this group of screens.
MEP2-GFP yeast – yeast TOR pathway MEP2-GFP modulation; S. cerevisiae MEP2-GFP strain, flow cytometry GFP, 3 h; 100% = DMSO control level; GFP response vs DMSO, % at 10 µM; 330,000 compounds, 0.51% hits; AID 2016;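 active means GFP response versus DMSO above a set limit, roughly screen mean plus 3 SD, cut at about 180% in these data; inconclusive means fewer than 70 cells counted for a yeast strain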;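 further: median GFP fluorescence of the barcode-gated MEP2-GFP cells per well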
AGP1-GFP MLPCN – yeast TOR pathway AGP1-GFP modulation; S. cerevisiae AGP1-GFP multiplex flow cytometry, 3 h; GFP as percent of DMSO wells; GFP response vs DMSO, % at 10 µM; 320,000 compounds, 0.02% hits; AID 2066;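 active means GFP response relative to DMSO above a set limit, near screen average plus 3 SD, cut at about 150% in these data; inconclusive means fewer than 70 cells counted for the yeast strain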;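 further: median GFP channel fluorescence of the gated AGP1 strain per well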
CIT2-GFP yeast – modulators of TOR pathway CIT2-GFP in S. cerevisiae | S. cerevisiae CIT2-GFP strain, flow cytometry, 3 h; 100 means same as DMSO wells | 320,000 compounds, 0.065% hits | AID 2029 | GFP response vs DMSO, % at 10 µM;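 active means GFP response relative to DMSO above a set limit, near the screen mean plus 3 SD, cut at about 150% in these data; inconclusive means Fewer than 70 cells measured for a yeast strain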;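 further: ratio of well median GFP fluorescence to mean of DMSO wells on the plate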
LAP4 TOR yeast – alters LAP4-GFP fluorescence in TOR pathway yeast screen; S. cerevisiae LAP4-GFP multiplex, flow cytometry GFP, 3 h; median GFP as percent of DMSO wells; GFP response vs DMSO, % at 10 µM; 320,000 compounds, 0.34% hits;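 active means GFP response vs DMSO above a set limit, about the screen mean plus 3 SD, cut at about 150% in these data; inconclusive means under 70 cell events counted for the yeast strain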
RPL19A TOR yeast – alters RPL19A-GFP fluorescence in TOR pathway yeast screen. percent response vs DMSO, % at 10 µM. 330,000 compounds, 0.3% hits. S. cerevisiae RPL19A-GFP strain, flow cytometry, 3 h; stronger effect = lower value;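 active means percent response vs DMSO below 50%; inconclusive means fewer than 70 events counted for the yeast strain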;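 further: median channel GFP fluorescence of the barcoded RPL19A-GFP strain; ratio of sample median GFP to plate DMSO average so 100% = DMSO; lower means less RPL19A-GFP as with rapamycin TOR inhibition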
VLA-4 inh – inhibition in a human VLA-4 binding assay. P13612. VLA-4 expressing cells, ligand binding flow cytometry. inhibition, % (about 7 µM as worked out from the volumes in the protocol). 330,000 compounds, 0.2% hits; in the data active means inhibition above about 50%
Target sequence (P13612 whole entry, looked up): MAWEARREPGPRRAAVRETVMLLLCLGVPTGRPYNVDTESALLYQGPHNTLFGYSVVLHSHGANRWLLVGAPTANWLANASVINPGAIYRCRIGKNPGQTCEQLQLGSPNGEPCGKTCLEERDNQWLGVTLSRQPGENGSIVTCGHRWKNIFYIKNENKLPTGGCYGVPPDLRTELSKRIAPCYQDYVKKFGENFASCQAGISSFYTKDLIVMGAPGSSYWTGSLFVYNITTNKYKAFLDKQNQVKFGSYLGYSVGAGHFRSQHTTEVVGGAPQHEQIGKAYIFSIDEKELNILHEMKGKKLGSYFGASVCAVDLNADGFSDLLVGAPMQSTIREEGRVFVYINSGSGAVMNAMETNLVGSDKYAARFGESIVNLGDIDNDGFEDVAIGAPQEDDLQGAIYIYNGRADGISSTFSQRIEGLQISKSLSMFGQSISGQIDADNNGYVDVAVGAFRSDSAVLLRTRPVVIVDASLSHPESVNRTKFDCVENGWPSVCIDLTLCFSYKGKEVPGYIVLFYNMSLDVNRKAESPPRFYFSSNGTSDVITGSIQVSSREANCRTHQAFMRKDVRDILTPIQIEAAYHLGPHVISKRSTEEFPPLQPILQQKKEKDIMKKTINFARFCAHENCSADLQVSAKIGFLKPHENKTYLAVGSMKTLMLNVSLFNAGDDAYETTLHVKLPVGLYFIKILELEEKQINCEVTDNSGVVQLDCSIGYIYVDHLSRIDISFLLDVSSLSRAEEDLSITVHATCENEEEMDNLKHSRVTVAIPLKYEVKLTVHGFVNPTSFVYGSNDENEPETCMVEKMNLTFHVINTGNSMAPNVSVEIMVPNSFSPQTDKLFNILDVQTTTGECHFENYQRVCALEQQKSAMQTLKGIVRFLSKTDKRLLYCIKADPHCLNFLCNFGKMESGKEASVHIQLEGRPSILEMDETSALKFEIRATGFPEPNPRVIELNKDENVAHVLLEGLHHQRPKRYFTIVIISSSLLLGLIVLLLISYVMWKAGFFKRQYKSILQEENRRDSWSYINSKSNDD
The depositor's hits bear a star; [ ] = dose if it differs, or a comment.

Screening Fc1ccc(C2CC(c3ccco3)=NN2c2ccccc2)cc1 (centres undefined) returned MEP2-GFP yeast 103, AGP1-GFP MLPCN 101, CIT2-GFP yeast 96, LAP4 TOR yeast 107, RPL19A TOR yeast 96 and VLA-4 inh -12.
Cc1onc(-c2c(F)cccc2Cl)c1C(=O)NC(C)c1ccccc1 (centres undefined) was read as MEP2-GFP yeast 195*[may fluoresce violet], AGP1-GFP MLPCN 26, CIT2-GFP yeast inconclusive, LAP4 TOR yeast 92, RPL19A TOR yeast 97 and VLA-4 inh 15.
For O=C(O)c1cc(NC(=O)c2cccc(N3C(=O)c4ccccc4C3=O)c2)cc(C(=O)O)c1 the results were MEP2-GFP yeast 105, AGP1-GFP MLPCN 96, CIT2-GFP yeast 93, LAP4 TOR yeast 74, RPL19A TOR yeast 108 and VLA-4 inh -1.
For Cc1ccc(-c2nnc(SCc3ccccc3F)o2)cc1 the results were MEP2-GFP yeast 103, AGP1-GFP MLPCN 100, CIT2-GFP yeast 103, LAP4 TOR yeast 104, RPL19A TOR yeast 98 and VLA-4 inh -12.
CCn1c(COC(=O)CNC(=O)c2ccccc2F)nc2cc(S(=O)(=O)N(C)C)ccc21 was read as MEP2-GFP yeast 96, AGP1-GFP MLPCN 105, CIT2-GFP yeast 96, LAP4 TOR yeast 91, RPL19A TOR yeast 99 and VLA-4 inh 5.
COc1ccc(OC)c(C2c3[nH]c4ccccc4c3C[C@H]3C(=O)N(CCCOC(C)C)CC(=O)N23)c1 (some centres undefined) was read as MEP2-GFP yeast 111, AGP1-GFP MLPCN 104, CIT2-GFP yeast 103, LAP4 TOR yeast 91, RPL19A TOR yeast 106 and VLA-4 inh 2.
For Cn1cnnc1SCc1ccc(C(=O)n2ncc(C#N)c2N)cc1 the results were MEP2-GFP yeast 303*[may fluoresce violet], AGP1-GFP MLPCN inconclusive, LAP4 TOR yeast 106, RPL19A TOR yeast 23*[may fluoresce violet] and VLA-4 inh -13.
Screening Cc1cc(-c2n[nH]c(=S)n2/N=C/C=C/c2ccco2)n[nH]1 returned MEP2-GFP yeast 396*[may fluoresce violet], AGP1-GFP MLPCN inconclusive, CIT2-GFP yeast inconclusive, LAP4 TOR yeast 82, RPL19A TOR yeast 37*[may fluoresce violet] and VLA-4 inh -7.
Screening COc1ccc(NC(=O)Cc2ccsc2)c(OC)c1 returned MEP2-GFP yeast 343*[may fluoresce violet], AGP1-GFP MLPCN inconclusive, CIT2-GFP yeast inconclusive, LAP4 TOR yeast 81, RPL19A TOR yeast 46*[may fluoresce violet] and VLA-4 inh -3.
Screening COc1ccc(C(=O)NC2CCN(CC(=O)NCc3ccccc3)CC2)cc1 returned MEP2-GFP yeast 506*[may fluoresce violet], AGP1-GFP MLPCN 63, CIT2-GFP yeast inconclusive, LAP4 TOR yeast 94, RPL19A TOR yeast 60 and VLA-4 inh 4.
For Cc1nn(C(=O)c2ccco2)c(C)c1Sc1ccccc1 the results were MEP2-GFP yeast 176*, AGP1-GFP MLPCN 47, CIT2-GFP yeast 108, LAP4 TOR yeast 87 and VLA-4 inh 14.
For CN(C)c1ccc(NS(=O)(=O)c2ccc(Cl)cc2)cc1 the results were MEP2-GFP yeast 112, AGP1-GFP MLPCN 110, CIT2-GFP yeast 106, LAP4 TOR yeast 128, RPL19A TOR yeast 93 and VLA-4 inh 11.
For Cn1c(=O)c2c(ncn2CCOc2ccc(F)cc2)n(C)c1=O the results were MEP2-GFP yeast inconclusive, AGP1-GFP MLPCN inconclusive, CIT2-GFP yeast inconclusive, LAP4 TOR yeast 70, RPL19A TOR yeast 40*[may fluoresce violet] and VLA-4 inh -8.
`CNC(=O)c1c(O)c2cccc3c2n(c1=O)CC3` gave MEP2-GFP yeast 99, AGP1-GFP MLPCN 99, CIT2-GFP yeast 97, LAP4 TOR yeast 99, RPL19A TOR yeast 104 and VLA-4 inh 15.
`O=C(C1=C(O)C(=O)N(CC2CCCO2)C1c1ccc(Cl)cc1)c1ccco1` (centres undefined) gave MEP2-GFP yeast 276*[may fluoresce violet], AGP1-GFP MLPCN 28, CIT2-GFP yeast inconclusive, LAP4 TOR yeast 94, RPL19A TOR yeast 58 and VLA-4 inh 10.
Screening O=C1c2ccccc2C2=Nc3ccccc3SC(c3ccc(Cl)cc3)C12 (centres undefined) returned MEP2-GFP yeast 99, AGP1-GFP MLPCN 99, CIT2-GFP yeast 99, LAP4 TOR yeast 93, RPL19A TOR yeast 103 and VLA-4 inh -19.
O=C(COc1ccc2ccc(=O)oc2c1)N1CCN(c2ccccc2)CC1 was read as MEP2-GFP yeast 111, AGP1-GFP MLPCN 99, CIT2-GFP yeast 111, LAP4 TOR yeast 103, RPL19A TOR yeast 104 and VLA-4 inh 2.
Screening CN1C=CC=C/C1=C1\SC(=S)N(N)C1=O returned MEP2-GFP yeast 293*[may fluoresce violet], AGP1-GFP MLPCN inconclusive, CIT2-GFP yeast inconclusive, LAP4 TOR yeast 68, RPL19A TOR yeast 44*[may fluoresce violet] and VLA-4 inh 21.
O=C(NCCOc1ccc(Cl)cc1)c1cccc(S(=O)(=O)N2CCCC2)c1 was read as MEP2-GFP yeast 106, AGP1-GFP MLPCN 104, CIT2-GFP yeast 91, LAP4 TOR yeast 114, RPL19A TOR yeast 99 and VLA-4 inh 6.
`COc1ccc(Nc2cc(C(=O)NCCCN3CCN(C)CC3)c3ccccc3n2)cc1` gave MEP2-GFP yeast 244*[may fluoresce violet], AGP1-GFP MLPCN 21, CIT2-GFP yeast inconclusive, LAP4 TOR yeast 96, RPL19A TOR yeast 47*[may fluoresce violet] and VLA-4 inh -11.
CCN(CC)Cc1c(O)ccc2c(=O)c(-c3ccc4c(c3)OCCO4)coc12 was read as MEP2-GFP yeast 182*[may fluoresce violet], CIT2-GFP yeast inconclusive, LAP4 TOR yeast 86, RPL19A TOR yeast 38*[may fluoresce violet] and VLA-4 inh 3.
For O=c1[nH]c2ccccc2c2cn(-c3ccccc3)nc12 the results were MEP2-GFP yeast 107, AGP1-GFP MLPCN 94, CIT2-GFP yeast 107, LAP4 TOR yeast 103, RPL19A TOR yeast 101 and VLA-4 inh -3.
O=S(=O)(Nc1cc(S(=O)(=O)N2CCOCC2)ccc1Cl)c1ccccc1 was read as MEP2-GFP yeast 89, AGP1-GFP MLPCN 80, CIT2-GFP yeast 82, LAP4 TOR yeast 81, RPL19A TOR yeast 95 and VLA-4 inh -1.
For O=C1CCC([N+](=O)[O-])C(C2CC=CCC2)N1 (centres undefined) the results were MEP2-GFP yeast 98, AGP1-GFP MLPCN 103, CIT2-GFP yeast 95, LAP4 TOR yeast 99, RPL19A TOR yeast 101 and VLA-4 inh -1.
Screening Cc1ncc2c(n1)-c1cc(F)ccc1SC2 returned MEP2-GFP yeast 178*, AGP1-GFP MLPCN 96, CIT2-GFP yeast 144, LAP4 TOR yeast 115, RPL19A TOR yeast 116 and VLA-4 inh -35.
O=C(Cc1ccccc1)N/N=C/c1cccn1-c1ccc([N+](=O)[O-])cc1 was read as MEP2-GFP yeast 185*[may fluoresce violet], AGP1-GFP MLPCN inconclusive, CIT2-GFP yeast inconclusive, LAP4 TOR yeast inconclusive, RPL19A TOR yeast 32*[may fluoresce violet] and VLA-4 inh 4.
